Source: PubChem (several laboratories)
Rows were chosen to be rich in hits. Some 1.7% of all compounds tested hit in one or more screens of this group.
VHR inh abs: DUSP3 (human) phosphatase inhibition; P51452; hit rate 0.52% among 290,000; recombinant VHR phosphatase, pNPP absorbance; inhibition, % at 13.3 µM; AID 1654; in the data active = inhibition above about 50%
CCHF vOTU inh: blocks the CCHF virus ovarian tumor domain protease; hit rate 0.55% among 370,000; AID 651958; CCHFV vOTU protease, Pep-AMC fluorescence; inhibition, % at 11.5 µM; in the data active = inhibition above about 30%
SSB-PriA inh: blocks PriA binding to SSB C-terminal tail. hit rate 0.6% among 430,000. inhibition, % at 33 µM. AID 1272365. AlphaScreen SSBct-PriA binding, biotinylated peptide; in the data active = inhibition mostly above about 37%, no sharp cut-off; inactive = mostly below about 20%
RecA splice inh: blocks M. tuberculosis RecA intein splicing; P9WHJ3; cell-free RecA intein splicing, fluorescence; inhibition, % (concentration not given with the values); hit rate 0.75% among 290,000; AID 2221; in the data active = inhibition above about 30%
Target sequence (P9WHJ3 whole entry, looked up, canonical isoform): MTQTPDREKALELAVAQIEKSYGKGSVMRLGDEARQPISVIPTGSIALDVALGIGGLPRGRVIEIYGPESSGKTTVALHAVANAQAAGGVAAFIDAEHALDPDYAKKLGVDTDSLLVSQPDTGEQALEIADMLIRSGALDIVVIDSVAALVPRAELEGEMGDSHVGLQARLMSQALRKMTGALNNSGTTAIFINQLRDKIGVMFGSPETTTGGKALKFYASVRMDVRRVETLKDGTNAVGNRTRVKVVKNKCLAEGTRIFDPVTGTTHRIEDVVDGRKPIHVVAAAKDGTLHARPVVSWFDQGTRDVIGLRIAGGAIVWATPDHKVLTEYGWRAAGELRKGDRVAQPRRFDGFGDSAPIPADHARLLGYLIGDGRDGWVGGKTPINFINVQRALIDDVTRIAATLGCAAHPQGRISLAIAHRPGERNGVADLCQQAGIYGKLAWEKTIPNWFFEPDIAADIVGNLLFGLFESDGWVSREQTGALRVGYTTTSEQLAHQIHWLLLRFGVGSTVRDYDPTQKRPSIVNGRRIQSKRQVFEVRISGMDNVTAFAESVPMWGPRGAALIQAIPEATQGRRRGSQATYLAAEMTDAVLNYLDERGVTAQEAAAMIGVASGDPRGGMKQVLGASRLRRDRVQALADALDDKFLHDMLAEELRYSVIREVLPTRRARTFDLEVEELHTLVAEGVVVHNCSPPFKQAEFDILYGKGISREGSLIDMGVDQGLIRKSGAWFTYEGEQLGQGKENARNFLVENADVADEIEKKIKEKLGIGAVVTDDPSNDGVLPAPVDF
SARS 3CLpro inh: SARS-CoV 3CLpro protease inhibition; P0C6X7; recombinant SARS-CoV 3CLpro, quenched FRET peptide cleavage; inhibition, % at 6 µM; hit rate 0.14% among 290,000; AID 1706; in the data active = inhibition above about 12%
A number is an active result; n = inactive; x = not tested or not shown; ! = a repeat was not active.

SMILES | VHR inh abs | CCHF vOTU inh | SSB-PriA inh | RecA splice inh | SARS 3CLpro inh
Cc1ccc(N(C)c2nc(N)nc(N)c2N=O)cc1 | x | 61 | x | x | x
COc1cccc(NC(=S)N2CCCCC2)c1 | x | x | n | x | x
COc1ccc(N2CCN(S(=O)(=O)c3c(C(=O)N4CCOCC4)c(C)n(C)c3C)CC2)cc1 | 51 | n | n | n | n
COC(=O)N1CCc2ccc(NC(=O)CCc3ccc(C(F)(F)F)cc3)cc2C1 | x | x | n | x | x
C/C(CC(=O)Nc1ccccn1)=N\NC(=O)c1ccc(C)cc1 | n | n | x | 46.9 | n
CCN1C(=O)CC(N2CCN(c3ccc(C(=O)c4ccccc4)cc3)CC2)C1=O (centres undefined) | 57 | n | n | n | n
COc1ccc(S(=O)(=O)NC[C@H]2CC(=O)N(c3ccc(Cl)cc3)C2)cc1C | x | x | n | x | x
CCN1CCCc2cc(CCNC(=O)Nc3ccccc3)ccc21 | x | x | 63 | x | x
CN1CCN(c2cc(N3CCc4ccccc4C3)c(F)cc2[N+](=O)[O-])CC1 | n | n | 40.6 | n | n
Cc1onc(-c2ccccc2Cl)c1C(=O)Nc1ccc2c(c1)OCO2 | 51 | n | n | n | n
c1ccc(-c2ccc(-c3ccccn3)nn2)nc1 | n | n | 106 | n | n
COc1ccc(C)cc1NC(=O)CSc1ccccn1 | x | x | 56 | x | x
O=C(NCc1ccco1)/C(=C/c1ccco1)NC(=O)c1ccc(Br)o1 | n | n | n | n | n
Cc1cc(NC(=O)c2c(F)cccc2F)n(-c2nc3c(cnn3-c3cccc(C)c3C)c(=O)[nH]2)n1 | x | x | 52.0 | x | x
Cc1ccc(S(=O)(=O)NC[C@H]2CCCN2c2ccccc2)s1 | x | x | 34.0 | x | x
COc1ccc(C(O)CNC(=O)c2cc(C)ccc2C)cc1OC (centres undefined) | x | x | n | x | x
Cc1ccc(CN2CCCN(Cc3c(F)cccc3Cl)S2(=O)=O)cc1 | n | n | n | n | n
O=[N+]([O-])c1ccc(NC(=S)N2CCCC2)cc1 | 50.7 | n | n | n | n
C#CCn1c(=NC(=O)c2ccn(C)n2)sc2cc(C(=O)OC)ccc21 | x | x | n | x | x
COC(=O)c1ccc(-c2csc(NC(=O)c3c(F)cccc3Cl)n2)cc1 | x | x | n | x | x
O=[N+]([O-])c1cc(F)c(N2CCCC2)cc1N1CCc2ccccc2C1 | x | x | n | x | x
CCOC(=O)c1ccc(S(=O)(=O)NCCOc2cc(N3CCN(C)CC3)ncn2)cc1 | x | x | n | x | x
NS(=O)(=O)c1ccc2c(c1)C(=O)c1ccccc1C2=O | x | x | n | x | x
CCC(Sc1ccc2nnc(-c3ccccn3)n2n1)C(=O)O (centres undefined) | x | x | 103 | x | x
CC1CCN(c2c([N+](=O)[O-])nn(-c3ccc4c(c3)OCCO4)[n+]2[O-])CC1 | n | n | 40.1 | n | n
SMILES | VHR inh abs | CCHF vOTU inh | SSB-PriA inh | RecA splice inh | SARS 3CLpro inh
O=C(CCc1ccc(S(=O)(=O)N2CCOCC2)cc1)Nc1c(F)cccc1F | x | n | n | x | x
O=[N+]([O-])c1cc(S(=O)(=O)N2CCCCC2)ccc1NCc1cccc(Cl)c1 | 51 | n | n | n | n
CCN(CC)CCN(C(=O)c1ccc(C(=O)c2ccccc2)cc1)c1nc2c(OC)cccc2s1 | n | n | 37! | n | n
CCn1nc(C)cc1C(=O)N1CCCC(C(=O)c2ccc(Oc3ccccc3)cc2)C1 (centres undefined) | 57 | n | n | n | n
CN(Cc1ccccc1)c1cc2c(c3c1ccn3C)C1CCC2O1 (centres undefined) | x | n | x | x | x
COc1cccc2cc(C(=O)NCC#CCOc3ccc4c(c3)OCO4)oc12 | x | x | n | x | x
COCCN=c1scc(-c2ccccc2)n1N=Cc1c[nH]c2ccccc12 | x | x | 51 | x | x
Cn1c(O)c(N=NCc2ccccc2)c2ccccc21 | x | x | n | x | x
CCC(=O)Nc1cccc(-c2cnc3ccccc3n2)c1 | n | n | n | n | n
COc1ccccc1N1CCN(C(=O)/C=C/c2ccccc2)CC1 | 53 | n | n | n | n
CCCN1CCCc2cc(CCNS(=O)(=O)c3ccc(OC)c(OC)c3)ccc21 | x | x | 67.0 | x | x
Cc1c(Cl)cccc1-c1ccc(/C=N/n2cnnc2)o1 | 59 | n | x | n | n
Cc1cc2ncc3c(n2n1)CCN(C(=O)Cn1ccc2ccccc21)C3 | x | x | n | x | x
CC(=O)Nc1ccc(C2=NN(C)C(=NCc3ccccc3)SC2)cc1 | 51.3 | n | n | n | n
O=C1/C(=C/c2ccc(Cl)cc2)Oc2cc(O)ccc21 | x | x | n | x | x
O=C(NCc1ccccc1)c1ccc(CS(=O)(=O)Cc2ccc(F)cc2)o1 | 60 | n | n | n | n
CCc1cccc2sc(NC(=O)c3ccc([N+](=O)[O-])s3)nc12 | x | x | n | x | x
CC1=NN(c2ccccc2)C(=O)/C1=C\c1cc(C)n(C)c1C | n | n | n | n | n
